Source: PubChem BioAssay AID651605 (National Center for Advancing Translational Sciences (NCATS), 2012)
Results filed as inconclusive are left out. The source made the active and inactive calls. The call rests on the fitted dose curve; in most records, active means well fitted inhibition curve with a large enough effect; inconclusive means small, poorly fitted or top-dose-only effect; inactive means flat fitted curve, though single readings scatter.

Each compound was assayed against Ubiquitin carboxyl-terminal hydrolase 1 (Homo sapiens) (UniProt O94782) (assay: Inhibitors of USP1/UAF1: SAR in Primary Assay). Conditions: Recombinant USP1/UAF1, Ub-Rhodamine cleavage fluorescence; series mostly up to 57.1 µM.
Sequence of Ubiquitin carboxyl-terminal hydrolase 1 (Homo sapiens) (O94782 whole entry, looked up): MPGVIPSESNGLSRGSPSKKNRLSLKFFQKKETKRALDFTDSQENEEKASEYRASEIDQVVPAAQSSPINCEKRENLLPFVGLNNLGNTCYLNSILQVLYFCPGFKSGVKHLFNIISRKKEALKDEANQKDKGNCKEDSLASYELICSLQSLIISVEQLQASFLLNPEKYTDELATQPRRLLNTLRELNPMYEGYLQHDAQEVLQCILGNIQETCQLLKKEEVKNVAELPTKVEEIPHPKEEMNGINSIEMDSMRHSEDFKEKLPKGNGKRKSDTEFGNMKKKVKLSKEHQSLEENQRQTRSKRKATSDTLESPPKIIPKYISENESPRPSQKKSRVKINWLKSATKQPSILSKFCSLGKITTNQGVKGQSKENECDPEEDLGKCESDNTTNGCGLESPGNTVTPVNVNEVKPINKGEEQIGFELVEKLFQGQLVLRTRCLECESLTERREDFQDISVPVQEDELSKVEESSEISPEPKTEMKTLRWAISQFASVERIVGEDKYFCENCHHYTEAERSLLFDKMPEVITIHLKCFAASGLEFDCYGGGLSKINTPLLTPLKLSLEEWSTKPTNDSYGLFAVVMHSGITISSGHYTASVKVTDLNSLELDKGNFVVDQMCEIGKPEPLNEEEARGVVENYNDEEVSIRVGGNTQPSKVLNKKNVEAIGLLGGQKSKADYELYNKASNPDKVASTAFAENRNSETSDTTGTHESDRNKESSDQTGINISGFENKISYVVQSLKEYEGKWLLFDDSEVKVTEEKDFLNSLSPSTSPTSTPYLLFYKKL
Text: Deubiquitinating enzymes (DUBs) are a class of enzymes that can cleave isopeptide bond formed between the C-terminal carboxylate of ubiquitin and a lysine side-chain amino group on the target protein. Among them, ubiquitin specific proteases (USPs) constitute the largest DUB family. Human USPs are emerging as promising targets for pharmacological intervention because of their connection to a number of human diseases, including prostate, colon and breast cancer (1, 2), pediatric acute lymphoblastic leukemia (3), and familial cylindromatosis (4). The advantage of inhibiting USPs lies in the potential specificity of therapeutic intervention that can lead to better efficacy and reduce nonspecific side effects. In a collaboration between the University of Delaware and the NIH Chemical Genomics Center, a high-throughput screen assay was developed to screen for USP1/UAF1 inhibitors (5). This assay was used to test the analogs that were synthesized based on SAR around the original hit. NIH Chemical Genomics Center [NCGC] NIH Molecular Libraries Probe Centers Network [MLPCN] MLPCN Grant: DA030552-01 Assay Submitter (PI): Zhihao Zhuang, University of Delaware 1. Priolo, C., et al. (2006) The isopeptidase USP2a protects human prostate cancer from apoptosis. Cancer Res 66, 8625-8632 2. Popov, N., et al. (2007) The ubiquitin-specific protease USP28 is required for MYC stability. Nat Cell Biol 9, 765-774 3. De Pitta, C., et al. (2005) A leukemia-enriched cDNA microarray platform identifies new transcripts with relevance to the biology of pediatric acute lymphoblastic leukemia. Haematologica 90, 890-898 4. Kovalenko, A., et al. (2003) The tumour suppressor CYLD negatively regulates NF-kappaB signalling by deubiquitination. Nature 424, 801-805 5. Chen, J., et al. (2011) Selective and cell-active inhibitors of the USP1/ UAF1 deubiquitinase complex reverse cisplatin resistance in non-small cell lung cancer cells. Chem Bio 18(11):1390-400.
3 microliters of reagents (buffer in columns 3 and 4 as negative control and 1nM USP1/UAF1 complex in columns 1, 2, and 5-48) are dispensed into Greiner black solid bottom 1536-well assay plates. Compounds are then transferred via Kalypsys pin tool equipped with 1536-pin array (10nl slotted pins, V&P Scientific, San Diego, CA). Following an incubation step of 15 min at room temperature, 1ul of Ub-Rho substrate (150nM final concentration) is added to initiate the reaction. The plates are immediately centrifuged at 1000 rpm for 15 seconds, and subsequently transferred to a ViewLux high-throughput CCD imager (PerkinElmer) wherein kinetic measurements of fluorescence are acquired using 480 nm excitation/540 nm emission filter set (6 reads every 60 seconds, see Table 1). All reagents are diluted in an assay buffer consisting of 50mM HEPES (pH 7.8), 0.5mM EDTA, 0.1 mg/ml BSA, 1mM TCEP, and 0.01% Tween-20.

SMILES | Potency
Fc1cnc(-c2ccccc2C(F)F)nc1NCc1ccc(-c2ccn[nH]2)cc1 | 1520 nM (active)
Cc1cnc(-c2ccccc2C(C)C)nc1NCC1CCN(c2cnccn2)CC1 | 121 nM (active)
CN(Cc1ccc(-c2ccccc2)cc1)c1nc(-c2ccccc2C(F)(F)F)nc2ccccc12 | 4290 nM (active)
Cc1cnc(-c2ccccc2C(C)O)nc1NCc1ccc(-c2cccnc2)cc1 (stereo not given) | 1360 nM (active)
Fc1cnc(-c2ccccc2C(F)F)nc1NCc1ccc(-c2cccnc2)cc1 | 1210 nM (active)
COc1ccccc1-c1ncc(C)c(NCc2ccc(-c3cccnc3)cc2)n1 | 764 nM (active)
Cc1cnc(-c2ccccc2C(C)C)nc1NCc1ccc(C(N)=O)cc1 | 4290 nM (active)
Cc1cnc(-c2ccccc2C(C)C)nc1NCc1ccc(-c2cccnc2)cc1 | 68.1 nM (active)
Cc1cccc(C(CO)Nc2nc(-c3ccccc3C(C)C)ncc2C)c1 (stereo not given) | 1080 nM (active)
CC(C)c1ccccc1-c1ncc(F)c(NCc2ccc(-c3ccn[nH]3)cc2)n1 | 152 nM (active)
CC(C)c1ccccc1-c1nc2c(c(NCc3ccc(-c4cccnc4)cc3)n1)CNC2 | 1520 nM (active)
CC(C)c1ccccc1-c1nccc(NCc2ccc(-c3ccnc(C(F)(F)F)c3)cc2)n1 | 764 nM (active)
CC(C)c1ccccc1-c1nc(NCc2ccc(-c3cccnc3)cc2)c2[nH]cnc2n1 | 121 nM (active)
CC(C)c1ccccc1-c1nc(NCC2CCN(c3cccnc3)CC2)c2ccccc2n1 | 85.7 nM (active)
CC(C)c1ccccc1-c1ncc(F)c(NCc2ccc(-n3ccnn3)cc2)n1 | 17.1 nM (active)
FC(F)(F)c1ccccc1-c1nc(NCc2ccc(C3CCCCC3)cc2)c2ccccc2n1 | 6810 nM (active)
Cc1cnc(-c2ccccc2C(C)C)nc1N(C)Cc1ccc(-c2cccnc2)cc1 | 681 nM (active)
CC(C)c1ccccc1-c1nc(NCc2ccc(-c3cccnc3)cc2)c2ccccc2n1 | 152 nM (active)
FC(F)(F)c1cc(-c2ccc(CNc3nc(-c4ccncc4)nc4ccccc34)cc2)ccn1 | 19200 nM (active)
CC(C)c1ccccc1-c1nc(NCc2ccc(-c3cccnc3)cc2)c2sccc2n1 | 121 nM (active)

SMILES | Potency
FC(F)(F)c1ccccc1-c1nc(NCc2ccc(-c3cncnc3)cc2)c2ccccc2n1 | 1920 nM (active)
FC(F)(F)c1cc(-c2ccc(CNc3nc(-c4ccccc4C(F)(F)F)nc4ccsc34)cc2)ccn1 | 3410 nM (active)
Cc1cnc(-c2ccccc2C(C)C)nc1NCc1ccc(-c2nn[nH]n2)cc1 | 3830 nM (active)
Fc1cnc(-c2ccccc2C(F)F)nc1NCc1ccc(-n2ccnn2)cc1 | 1210 nM (active)
CC(C)c1ccccc1-c1ncc(F)c(NCC2CCN(c3cnccn3)C2)n1 (stereo not given) | 4290 nM (active)
Clc1ccccc1-c1nc(NCc2ccc(-c3cccnc3)cc2)c2ccccc2n1 | 857 nM (active)
Fc1ccccc1-c1nc(NCc2ccc(-c3cccnc3)cc2)c2ccccc2n1 | 3410 nM (active)
Cc1ccc(-c2ccc(CN(C)c3nc(-c4ccccc4C(C)C)ncc3C)cc2)cn1 | 541 nM (active)
FC(F)(F)c1ccc(-c2nc(NCc3ccc(-c4ccnc(C(F)(F)F)c4)cc3)c3ccccc3n2)cc1 | inactive
Cc1cnc(-c2ccccc2C(C)C)nc1NCc1ccc(C2CCCNC2)cc1 (stereo not given) | 7640 nM (active)
Cc1cnc(-c2ccccc2C(C)C)nc1NC(C)c1ccc(-c2cccnc2)cc1 (stereo not given) | 136 nM (active)
Cc1cnc(-c2ccccc2C(C)C)nc1NCc1ccc(-c2ccc(F)nc2)cc1 | 60.7 nM (active)
FC(F)(F)c1ccccc1-c1nc2c(c(NCc3ccc(-c4cccnc4)cc3)n1)CCC2 | 681 nM (active)
Cc1nc(-c2ccccc2C(C)C)nc(NCc2ccc(-c3cccnc3)cc2)c1C | 136 nM (active)
Cc1cnc(-c2ccccc2C(C)C)nc1NCc1cccnc1 | 2150 nM (active)
Cc1ccc(-c2ccc(CNc3nc(-c4ccccc4C(C)C)ncc3C)cc2)cn1 | 42.9 nM (active)
c1ccc(-c2nc(NCc3ccc(-c4cccnc4)cc3)c3ccccc3n2)cc1 | 13600 nM (active)
Nc1nc(NCc2ccc(-c3cccnc3)cc2)c2ccccc2n1 | inactive
Cc1cnc(-c2ccccc2C(F)(F)F)nc1NCc1ccc(-c2cccnc2)cc1 | 271 nM (active)
Cc1cccc(CNc2nc(-c3ccccc3C(C)C)ncc2C)c1 | 136 nM (active)
